Screens deposited in PubChem BioAssay by several laboratories.
CYP2C9 inh = human CYP2C9 inhibition | CYP2C9 Supersomes, luciferin-H conversion, luminescence | inhibition, % at 5 µM | 96,000 tested, 20% active | AID 777;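 active = blocking of liver enzyme CYP2C9 beyond about 50% at 5 µM, limit read from the data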
CYP2C19 activ = increases human CYP2C19 enzyme activity | P33261 | recombinant CYP2C19, luciferin-H EGE luminescence; active compounds read high; 0 = fully inhibited enzyme, 1 = untreated enzyme | activation factor at 5 µM | 96,000 tested, under 10 active | AID 1025;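 active = activation factor of at least 2 at 5 µM in the primary screen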
Target sequence (P33261 whole entry, looked up): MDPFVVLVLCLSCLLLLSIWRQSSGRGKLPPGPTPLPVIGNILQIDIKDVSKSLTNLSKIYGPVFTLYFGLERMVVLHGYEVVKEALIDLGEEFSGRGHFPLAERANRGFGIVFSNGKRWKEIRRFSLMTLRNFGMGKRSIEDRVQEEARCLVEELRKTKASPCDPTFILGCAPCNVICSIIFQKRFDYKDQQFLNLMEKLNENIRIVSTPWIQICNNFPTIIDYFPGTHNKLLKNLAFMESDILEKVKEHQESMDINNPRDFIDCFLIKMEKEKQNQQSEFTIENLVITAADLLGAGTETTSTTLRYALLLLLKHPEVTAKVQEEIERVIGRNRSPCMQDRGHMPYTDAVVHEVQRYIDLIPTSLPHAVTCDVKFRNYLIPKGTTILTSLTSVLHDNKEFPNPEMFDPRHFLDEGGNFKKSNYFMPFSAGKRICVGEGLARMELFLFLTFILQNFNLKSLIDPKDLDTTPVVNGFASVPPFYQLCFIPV
D1 allo mod = allosteric modulators of human D1 dopamine receptor; P21728; HEK293 D1, CRE-luciferase, dopamine EC30 potentiation; actives deviate in either direction; B-score at 10 µM; 58,000 tested, 5.9% active; AID 641;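 active = luminescence count or its row- and column-corrected plate score outside the 99.7% band of the plate's sample wells, on either side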
CYP2C9 activ = activators of human CYP2C9; P11712; recombinant CYP2C9, luciferin-H conversion, luminescence; active compounds read high; factor 1 = untreated enzyme, 0 = blocked; activation factor at 5 µM; 96,000 tested, 1.4% active; AID 1024;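 active = activation factor of 2 or more for CYP2C9 at a 5 µM dose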
CYP2C19 inh = blocks human cytochrome P450 2C19. P33261. CYP2C19 Supersomes, luciferin-H EGE luminescence, 30 min. inhibition, % at 5 µM. 96,000 tested, 21% active. AID 778;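 active = CYP2C19 inhibition above a set limit at 5 µM in the primary screen, cut at about 50% in these data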
DAT uptake mod = modulates human dopamine transporter uptake under cocaine; Q01959; 110,000 tested, 1.3% active; B-score at 10 µM; AID 449768; LLC-PK1 hDAT cells, [14C]-dopamine uptake with cocaine IC80; actives deviate in either direction;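 active = Z score or B-score, a plate-position-corrected score, falls beyond the plate's 99.7% confidence bounds, in either direction; inactive = both scores lie inside the 99.7% bounds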
A number is an active result. Shown are actives, neighbours in structure and some others; about 28% of the full set was active somewhere.

COc1ccc(OC)c(NC(=O)CSc2nnc(C3CCCCC3)n2-c2ccccc2)c1 was read as DAT uptake mod inactive.
`COCC(C)NCc1ccc(C)cc1C` (stereo unspecified) gave CYP2C9 inh inactive, CYP2C19 activ inactive, D1 allo mod inactive, CYP2C9 activ inactive, CYP2C19 inh inactive and DAT uptake mod inactive.
Screening CCCCC(C(=O)NCCC(C)C)N(CCCN1CCOCC1)C(=O)c1snc(C(N)=O)c1N (stereo unspecified) returned CYP2C9 inh inactive, CYP2C19 activ inactive, D1 allo mod inactive, CYP2C9 activ inactive, CYP2C19 inh inactive and DAT uptake mod inactive.
Screening CCOC(=O)N1CCC(N2C(=O)c3ccccc3C2Nc2c(C)cccc2C)CC1 (stereo unspecified) returned CYP2C9 inh 94, CYP2C19 activ inactive, CYP2C9 activ inactive and CYP2C19 inh 95.
`CC1(C)CC(=O)C2=C(C1)N(c1ccc(F)cc1)C(=O)CC2c1cccnc1` (stereo unspecified) gave CYP2C9 inh inactive, CYP2C19 activ inactive, D1 allo mod inactive, CYP2C9 activ inactive, CYP2C19 inh inactive and DAT uptake mod inactive.
CC1(c2ccc3c(c2)OCO3)NC(=O)N(CC(=O)NCCC2=CCCCC2)C1=O (stereo unspecified) was read as CYP2C9 inh inactive, CYP2C19 activ inactive, D1 allo mod inactive, CYP2C9 activ inactive and CYP2C19 inh inactive.
For COc1ccccc1NC(=O)c1ccc(COc2ccccc2OC)o1 the results were CYP2C9 inh inactive, CYP2C19 activ inactive, D1 allo mod inactive, CYP2C9 activ 2.8, CYP2C19 inh 58.5 and DAT uptake mod inactive.
For Cc1ccc(S(=O)(=O)N2CCCC(C(=O)NCc3ccccn3)C2)cc1 (stereo unspecified) the results were CYP2C9 inh inactive, CYP2C19 activ inactive, D1 allo mod inactive, CYP2C9 activ inactive, CYP2C19 inh inactive and DAT uptake mod inactive.
`O=C(O)C1CCCCC1C(=O)NCCc1cccc(Cl)c1` (stereo unspecified) gave CYP2C9 inh inactive, CYP2C19 activ inactive, D1 allo mod inactive, CYP2C9 activ inactive, CYP2C19 inh inactive and DAT uptake mod inactive.
CCOCCCNC(=O)c1cc2sc(Cl)cc2n1CC was read as CYP2C9 inh inactive, CYP2C19 activ inactive, D1 allo mod inactive, CYP2C9 activ inactive, CYP2C19 inh 52 and DAT uptake mod inactive.
For O=C(COC(=O)c1ccc2ccccc2n1)Nc1ncc(C(F)(F)F)cc1Cl the results were CYP2C9 inh 50.7, CYP2C19 activ inactive, CYP2C9 activ inactive, CYP2C19 inh 58.3 and DAT uptake mod inactive.
Cn1c(=O)c2c(nc(SCc3nn[nH]n3)n2Cc2ccccc2F)n(C)c1=O was read as D1 allo mod inactive and DAT uptake mod inactive.
Screening CCN(c1ccc(C)c(C)c1)S(=O)(=O)c1ccc2c(c1)CCN2C(=O)CCC(=O)O returned CYP2C9 inh 52, CYP2C19 activ inactive, CYP2C9 activ inactive, CYP2C19 inh inactive and DAT uptake mod inactive.
For Cn1c(CN2CCN(CC#N)CC2)c(C#N)c2ccccc21 the results were CYP2C9 inh inactive, CYP2C19 activ inactive, CYP2C9 activ 2.9, CYP2C19 inh inactive and DAT uptake mod inactive.
Screening Cc1ccccc1NC(=O)C1Cc2ccccc2C(=O)O1 (stereo unspecified) returned CYP2C9 inh inactive, CYP2C19 activ inactive, D1 allo mod inactive, CYP2C9 activ inactive, CYP2C19 inh 71 and DAT uptake mod inactive.
For COC(=O)c1cccc(S(=O)(=O)N(Cc2ccco2)Cc2cc3cc(OC)c(OC)cc3[nH]c2=O)c1 the results were CYP2C9 inh inactive, CYP2C19 activ inactive, CYP2C9 activ inactive, CYP2C19 inh inactive and DAT uptake mod inactive.
`CCc1cccc(OCCCN2C(=O)NC(C)(C)C2=O)c1` gave CYP2C9 inh 60, CYP2C19 activ inactive, CYP2C9 activ inactive, CYP2C19 inh 92 and DAT uptake mod inactive.
Screening COc1ccc(OC)c(S(=O)(=O)NCc2ccccc2)c1 returned CYP2C9 inh inactive, CYP2C19 activ inactive, D1 allo mod inactive, CYP2C9 activ inactive, CYP2C19 inh 96 and DAT uptake mod inactive.
`CCS(=O)(=O)Nc1ccc(-c2nc3cccnc3s2)cc1` gave DAT uptake mod inactive.
`CC(C)(C)c1ccc(S(=O)(=O)n2c(CN3CCOCC3)nc3ccccc32)cc1` gave CYP2C9 inh inactive, CYP2C19 activ inactive, CYP2C9 activ inactive, CYP2C19 inh inactive and DAT uptake mod inactive.
O=C(OCCN=C1NS(=O)(=O)c2ccccc21)c1ccccc1 was read as CYP2C9 inh 85, CYP2C19 activ inactive, CYP2C9 activ inactive, CYP2C19 inh inactive and DAT uptake mod inactive.
`O=C(CSc1nnnn1-c1cccc2ccccc12)N1CCOCC1` gave CYP2C9 inh inactive, CYP2C19 activ inactive, D1 allo mod inactive, CYP2C9 activ 2.9, CYP2C19 inh inactive and DAT uptake mod inactive.
Screening COc1ccc(C(=O)Nn2cnc3scc(-c4cccs4)c3c2=O)c(O)c1 returned D1 allo mod inactive and DAT uptake mod inactive.
For CC(=O)Nc1cc(NC(=O)CCCC(=O)O)ccc1Cl the results were CYP2C9 inh inactive, CYP2C19 activ inactive, D1 allo mod inactive, CYP2C9 activ inactive, CYP2C19 inh inactive and DAT uptake mod inactive.
For O=C(CN1CCN(c2ccccn2)CC1)N(c1ccccc1)c1ccc2ccccc2c1 the results were CYP2C9 inh 51.1, CYP2C19 activ inactive, D1 allo mod inactive, CYP2C9 activ inactive, CYP2C19 inh 56.1 and DAT uptake mod inactive.
For CCC(C)(C)n1nnnc1CN1CCC(NC(=O)c2ccc(Br)cc2)CC1 the results were DAT uptake mod 1.77.
`O=C(CN1CCOCCOCCOCCOCC1)Nc1ccccc1` gave DAT uptake mod inactive.
Screening CCOC(=O)c1c(C)n(C)c2ccc(OC)c(NC(=O)CCN3CCSCC3)c12 returned CYP2C9 inh inactive, CYP2C19 activ inactive, D1 allo mod inactive, CYP2C9 activ inactive, CYP2C19 inh inactive and DAT uptake mod inactive.
Screening COc1ccc(NC(=O)CC2C(=O)N(c3cccc(OC)c3)C(=O)N2Cc2ccco2)cc1 (stereo unspecified) returned DAT uptake mod inactive.
Screening O=C(Nc1c(F)cc(F)cc1Br)c1cc(-c2ccco2)on1 returned CYP2C9 inh inactive, CYP2C19 activ inactive, D1 allo mod inactive, CYP2C9 activ 2, CYP2C19 inh inactive and DAT uptake mod inactive.
For COc1ccc(S(=O)(=O)N(CCCN2CCOCC2)Cc2cccc3ccccc23)cc1 the results were CYP2C9 inh inactive, CYP2C19 activ inactive, CYP2C9 activ inactive, CYP2C19 inh 77.5 and DAT uptake mod inactive.
